Here are results for 21 compounds from PubChem BioAssay (NCI).

Assay in all cases: NCI-60 one-dose screen, 48 h (100 = growth as untreated, 0 = no growth, -100 = all killed)
The subject of one test is SK-MEL-2 melanoma. The following applies: 10 µM unless noted.
For another test, the system named is SN12C renal. The settings on record: 10 µM unless noted.
The test system of the next test is UO-31 renal. The following applies: 10 µM unless noted.
In the next test the test system is TK-10 renal. The following applies: 10 µM unless noted.
The test system of another test is ACHN renal. The following applies: 10 µM unless noted.
A further test concerns A498 renal. The following applies: 10 µM.
The next test has as its system HL-60(TB) leukemia. The following applies: 10 µM unless noted.
In a further test the test system is CCRF-CEM leukemia. The following applies: 10 µM unless noted.
The subject of the next test is CAKI-1 renal. The following applies: 10 µM unless noted.
For the next test, the system named is EKVX NSCLC. The following applies: 10 µM unless noted.

About 83,000 compounds went through this panel and 20% of them were active in at least one assay; those are over-represented in the sample as a whole.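 Treatment: one concentration, 48 hours, 96-well format. Scoring: percent growth, with anything below 10 considered active.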 Values without a mark were called inactive. Activity calls are given as the source filed them.

As for `Cc1ccc(N2COOC3(OOC2)C2CC4CC(C2)CC3C4)cc1`, the growth is 104% in the test with SK-MEL-2 melanoma; 106% in the test on SN12C renal; 20.7% in the test with UO-31 renal; 98.7% with TK-10 renal; 97.7% in the test on ACHN renal; 88.4% with A498 renal. Also, the results for the growth in the test on HL-60(TB) leukemia and with CCRF-CEM leukemia were 66.6% and 107%, respectively.
With `COc1cccc(/C=C/[N+](=O)[O-])c1`, the growth is 97.4% in the test with SK-MEL-2 melanoma; 99.5% in the test with SN12C renal; 45.8% in the test on UO-31 renal; 90.9% with TK-10 renal; 74.7% in the test on ACHN renal; 96.8% in the test on CAKI-1 renal. Further, the figures for the growth in the test on A498 renal, in the test with HL-60(TB) leukemia and in the test on CCRF-CEM leukemia were 43.8%, 17.4% and 51.2%, respectively.
Consider `CCN(CCO)C(Cc1ccccc1)c1ccccc1` (centres undefined), for which the growth with SK-MEL-2 melanoma is 105%; in the test with SN12C renal it was 102%; in the test on UO-31 renal it was 94%; in the test on TK-10 renal, 101%; with ACHN renal, 108%; with A498 renal, 96.3%. Moreover, the values for the growth with HL-60(TB) leukemia and with CCRF-CEM leukemia were 111% and 2.74% (active), respectively.
As to `CC(C)CCC1(CCCl)C(=O)NC(=O)NC1=O`, the growth is 104% in the test with SK-MEL-2 melanoma; 95.6% with SN12C renal; 91% in the test with UO-31 renal; 100% in the test with TK-10 renal; 102% in the test with ACHN renal; 94.6% with CAKI-1 renal. Moreover, the growth with A498 renal was 89.4%; in the test with CCRF-CEM leukemia, 95.3%.
For `COC(=O)C1OC(Oc2ccc(N(CCCl)CCCl)cc2)C(OC(C)=O)C(OC(C)=O)C1OC(C)=O` (centres undefined), the growth in the test with SK-MEL-2 melanoma is 109%; in the test with SN12C renal, 62.4%; in the test with UO-31 renal, 73.1%; in the test with TK-10 renal, 92.5%; in the test on CAKI-1 renal, 3.7% (active); in the test with A498 renal, 104%. Besides, the growth in the test with HL-60(TB) leukemia is 40.1%; with CCRF-CEM leukemia it was 37.2%.
On to `COc1ccc(-n2c(C)nc3cc(OC)c(OC)cc3c2=O)cc1OC`, for which the growth in the test on EKVX NSCLC is 108%; in the test with UO-31 renal, 94.4%; with TK-10 renal it was 102%; in the test with ACHN renal, 109%; in the test with CAKI-1 renal, 97.3%; in the test with A498 renal, 95.8%. In addition, the growth is 100% in the test with HL-60(TB) leukemia and 98.1% in the test on CCRF-CEM leukemia.
Turning to `CC(=O)O[C@H]1CC[C@]2(C)[C@H]3CC[C@]4(C)[C@@H](OC(C)=O)CC[C@H]4[C@@H]3[C@@H](C)[C@]2(O)C1`, the growth in the test with SK-MEL-2 melanoma was 99.1%; in the test with UO-31 renal, 88.7%; in the test on TK-10 renal, 112%; in the test on ACHN renal, 112%; in the test on A498 renal, 105%; in the test with CCRF-CEM leukemia it was 93.1%.
In the case of `O=C(Nc1ccc(Cl)cc1)Nc1nccs1`, the growth in the test on SN12C renal was 50.4%; in the test with UO-31 renal it was 40.3%; in the test on ACHN renal it was 54.4%; in the test on CAKI-1 renal, 22.6%; in the test on A498 renal it was 8.26% (active); with HL-60(TB) leukemia it was -18.6% (active). In addition, the growth with CCRF-CEM leukemia is 6.31% (active).
For the compound `Cn1cc(C2=C(c3cn(C4CCN(Cc5ccccn5)CC4)c4ccccc34)C(=O)NC2=O)c2ccccc21`, the growth is 83.4% in the test on EKVX NSCLC; 81.1% in the test with SN12C renal; 48.4% in the test on UO-31 renal; 56.3% with TK-10 renal; 63.8% in the test on ACHN renal; 50.8% in the test with CAKI-1 renal. Also, the growth in the test with A498 renal was 88.1%; in the test on HL-60(TB) leukemia, 39.8%; with CCRF-CEM leukemia, 112%.
For the compound `C/C1=C/C(=O)O[C@@H]2C[C@@H](CC[C@H](C)/C=C\C=C\CC1)O[C@@](O)([C@@H]1CSC(=O)N1CO)C2`, the growth is 6.56% (active) in the test on EKVX NSCLC; 47.8% in the test on SN12C renal; -83.5% (active) in the test with UO-31 renal; -39.1% (active) with TK-10 renal; -48.3% (active) in the test on CAKI-1 renal; -46.2% (active) in the test with A498 renal. Further, the growth was 28.2% in the test on HL-60(TB) leukemia and 11.1% in the test with CCRF-CEM leukemia.
With `CC(C)(C)N1CC1C#N` (centres undefined), the growth in the test on SN12C renal was 103%; with UO-31 renal it was 92.1%; in the test on TK-10 renal, 98%; in the test on ACHN renal, 101%; with CAKI-1 renal, 92.6%; in the test on A498 renal, 105%. The growth in the test on HL-60(TB) leukemia is 98.3%; in the test with CCRF-CEM leukemia, 101%.
With `CC1=C(O)[C@@](C)(CCCCC[C@H](C)CCCCc2ccc(O)cc2)OOC1=O`, the growth was 95.4% with EKVX NSCLC; 68.8% with UO-31 renal; 129% with TK-10 renal; 97.5% in the test with ACHN renal; 80.6% in the test on CAKI-1 renal; 119% with A498 renal. Moreover, the growth in the test on HL-60(TB) leukemia was 84.4%.
For `CCNc1nc(Cl)nc(NCC)n1`, the growth in the test on EKVX NSCLC is 86.5%; in the test on SN12C renal, 102%; in the test with UO-31 renal, 77.1%; in the test on TK-10 renal, 116%; in the test on ACHN renal it was 102%; in the test with CAKI-1 renal it was 77.3%. Besides, the figures for the growth in the test on A498 renal, in the test with HL-60(TB) leukemia and in the test on CCRF-CEM leukemia were 95.8%, 98.4% and 96.8%, respectively.
For the compound `C#Cc1ccc2c(c1)C(c1ccccc1F)=NCC(=O)N2C`, the growth in the test with SK-MEL-2 melanoma was 19.4%; with UO-31 renal, 72.5%; with TK-10 renal, 75.5%; with ACHN renal it was 56.9%; in the test with CAKI-1 renal, 55.1%; with A498 renal it was 19.2%. Also, the growth in the test with HL-60(TB) leukemia is 10.2%; in the test on CCRF-CEM leukemia it was 58.8%.
Turning to `CC(=O)OCc1cc[c]([Hg][Cl])o1`, the growth in the test with SK-MEL-2 melanoma was 64.9%; in the test with SN12C renal, 55.9%; in the test with UO-31 renal, 83.1%; in the test on TK-10 renal, 127%; in the test with CAKI-1 renal, 25.9%; with A498 renal, 123%. Further, the values for the growth in the test on HL-60(TB) leukemia and in the test on CCRF-CEM leukemia were -25.1% (active) and -20% (active), respectively.
On to `CC(=O)C(c1c(O)c2ccccc2oc1=O)c1cc(=O)oc2c1ccc1ccccc12` (centres undefined), for which the growth with EKVX NSCLC was 92.1%; in the test with SN12C renal it was 87.1%; with UO-31 renal, 80.3%; in the test with TK-10 renal, 116%; in the test on ACHN renal it was 101%; with A498 renal, 79.8%. The growth in the test with HL-60(TB) leukemia was 96.9%; with CCRF-CEM leukemia, 94.5%.
Regarding `C=C1C(=O)O[C@H]2[C@H]1CC/C(COC(=O)C(=O)c1cn(Cc3ccccc3)c3ccccc13)=C\CC[C@@]1(C)O[C@@H]21`, the growth in the test with EKVX NSCLC was -40.7% (active); in the test on SN12C renal, -70.3% (active); with UO-31 renal, -91.3% (active); in the test on TK-10 renal, -62.2% (active); with ACHN renal, -61.5% (active); in the test with CAKI-1 renal it was -34.6% (active). For the same compound, the results for the growth in the test with A498 renal, with HL-60(TB) leukemia and with CCRF-CEM leukemia were 52.4%, -26.6% (active) and -30.6% (active), respectively.
As for `CCCCC1(CCC)C(=O)NC(=S)NC1=O`, the growth in the test on SK-MEL-2 melanoma is 91.2%; in the test on UO-31 renal, 85.7%; in the test on TK-10 renal, 118%; with ACHN renal, 94.8%; in the test with CAKI-1 renal, 97.2%; in the test on A498 renal, 129%. The growth was 95.5% with HL-60(TB) leukemia and 115% in the test with CCRF-CEM leukemia.
With `CC(=O)O[C@H]1CC[C@@]2(C)C(=CC[C@H]3[C@@H]4C[C@@H](N5CC5)[C@H](C(C)=O)[C@@]4(C)CC[C@@H]32)C1`, the growth in the test with SK-MEL-2 melanoma was 103%; in the test on UO-31 renal, 104%; in the test with TK-10 renal, 105%; in the test on ACHN renal, 83.1%; in the test on CAKI-1 renal, 89.3%; in the test on A498 renal, 98.7%. In addition, the growth is 92.4% with HL-60(TB) leukemia and 78% with CCRF-CEM leukemia.
Consider `COC(=O)[C@H](Cc1c[nH]c2ccccc12)NC(=O)[C@@H](OC)[C@@H]1Cc2cc3cc(OC4CC(OC5CC(O)C(O)C(C)O5)C(O)C(C)O4)c(C)c(O)c3c(O)c2C(=O)[C@H]1OC1CC(OC2CC(OC3CC(C)(O)C(O)C(C)O3)C(O)C(C)O2)C(O)C(C)O1` (some centres undefined), for which the growth is 3.61% (active) in the test with EKVX NSCLC; 10.6% in the test with SN12C renal; -6.63% (active) in the test on UO-31 renal; 8.12% (active) with TK-10 renal; 0.567% (active) in the test on ACHN renal; 19.5% in the test on CAKI-1 renal. Also, the growth in the test on A498 renal is -52.8% (active); in the test on HL-60(TB) leukemia it was -8.66% (active); in the test on CCRF-CEM leukemia, 5.66% (active).
`CC(C)[C@]12O[C@H]1[C@@H]1O[C@]13[C@]1(O[C@H]1C[C@H]1c4c(C(=O)c5ccccc5)oc(OC(=O)c5ccccc5)c4CC[C@@]13C)[C@@H]2O`: the growth in the test with EKVX NSCLC is -17.2% (active); with SN12C renal it was 23.7%; with UO-31 renal, 7.34% (active); in the test with TK-10 renal, 44%; in the test on ACHN renal, 10.6%; in the test on A498 renal, -49.4% (active). Besides, the values for the growth in the test with HL-60(TB) leukemia and in the test on CCRF-CEM leukemia were -46% (active) and -32.5% (active), respectively.
